The source made the active and inactive calls.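 Rule for the calls: active = mean duplicate potentiation above the buffer control mean plus 5 SD of buffer wells; inactive = the rest.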
Biological target: Potassium voltage-gated channel subfamily KQT member 2 (Rattus norvegicus) (UniProt O88943)
Test: rat KCNQ2 channel potentiation, selectivity assay for KCNQ1 potentiator project, KCNQ2-CHO-K1 cells (AID 493009);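 note: assay conditions were tuned for KCNQ1 rather than KCNQ2 modulators; signal is max minus min fluorescence divided by baseline after thallium stimulus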
Details: FluxOR thallium flux fluorescence, at 10 µM; stronger effect = higher value, scaled: buffer 0, activator control 100

Sequence of Potassium voltage-gated channel subfamily KQT member 2 (Rattus norvegicus) (O88943 whole entry, looked up): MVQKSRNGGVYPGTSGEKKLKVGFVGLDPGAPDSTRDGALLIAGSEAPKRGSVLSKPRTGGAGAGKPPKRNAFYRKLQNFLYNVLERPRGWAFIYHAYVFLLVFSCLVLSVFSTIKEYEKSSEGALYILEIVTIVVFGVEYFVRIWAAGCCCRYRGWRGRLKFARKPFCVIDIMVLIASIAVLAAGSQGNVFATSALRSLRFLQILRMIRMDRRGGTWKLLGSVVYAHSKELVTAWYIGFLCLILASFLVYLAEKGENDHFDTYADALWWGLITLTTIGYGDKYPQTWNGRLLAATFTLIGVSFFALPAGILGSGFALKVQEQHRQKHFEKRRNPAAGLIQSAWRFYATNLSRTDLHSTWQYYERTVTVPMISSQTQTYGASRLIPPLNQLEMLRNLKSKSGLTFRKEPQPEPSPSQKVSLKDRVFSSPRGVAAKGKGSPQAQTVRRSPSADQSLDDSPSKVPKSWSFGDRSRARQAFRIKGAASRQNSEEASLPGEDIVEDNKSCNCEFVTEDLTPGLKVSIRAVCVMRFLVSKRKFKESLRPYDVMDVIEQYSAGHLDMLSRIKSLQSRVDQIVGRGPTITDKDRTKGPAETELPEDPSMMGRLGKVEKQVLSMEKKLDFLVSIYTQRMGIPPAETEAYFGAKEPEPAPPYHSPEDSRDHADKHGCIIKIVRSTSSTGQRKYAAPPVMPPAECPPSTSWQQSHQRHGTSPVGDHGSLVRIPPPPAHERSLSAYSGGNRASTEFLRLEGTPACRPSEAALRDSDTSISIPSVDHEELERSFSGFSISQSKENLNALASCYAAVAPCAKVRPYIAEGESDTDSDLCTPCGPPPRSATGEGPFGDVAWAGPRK

SMILES | outcome | potentiation
Cc1cc(C(=O)N/N=C/C=C/c2ccc3c(c2)OCO3)n[nH]1 | inactive | –
Cc1ccc(/C=C/C(=O)c2ccccc(=O)c2O)c(C)c1 | – | 280% (active)
CCCCC(=O)N(c1ccc(OCC)cc1)C1C=CS(=O)(=O)C1 (stereo not given) | inactive | –
CC(c1ccccc1C(O)(c1ccccc1)c1ccccc1)N(C)C (stereo not given) | inactive | –
Cc1cccc(CC2CC(=O)N(c3ccc(C)cc3Br)C2=O)c1 (stereo not given) | inactive | –
Cc1ccccc1NC(=S)NNC(=O)c1csc2c1CCC(C)C2 (stereo not given) | – | 200% (active)
CN(CCCNC(=O)CSc1cc(=O)n(C)c2ccc(Cl)cc12)Cc1ccccc1 | inactive | –
CCCn1nnnc1SCC(=O)c1ccc2c(c1)OCCO2 | inactive | –
CCc1nc2sc3c(=O)[nH]cnc3c2c2c1CSC(C)(C)C2 | inactive | –
CCOC(=O)c1c(NC(=S)NC(=O)c2ccco2)sc2c1CCCC2 | inactive | –
O=C(NN=C1CCCC1)c1n[nH]c2c1CCC2 | – | 178% (active)
O=C1c2ccccc2C2(c3cc(C(F)(F)F)cc(C(F)(F)F)c3)NCCN12 (stereo not given) | inactive | –
Oc1c(Br)cc(Br)cc1C=NCc1ccccc1 | inactive | –
COc1cccc(OC)c1OCCOCCN1CCN(C)CC1 | inactive | –
C=CCCCN(Cc1ccccc1)S(=O)(=O)c1ccccc1Br | inactive | –
O=c1cc(-c2ccccc2)cc(-c2ccccc2)n1O | – | 322% (active)
OC(CON=C1c2ccccc2-c2ccccc21)CN1CCNCC1 (stereo not given) | inactive | –
CCN1c2ccccc2-c2nc3ccccc3n2C1c1cccnc1 (stereo not given) | inactive | –
Fc1ccc(SCCc2ccncc2)cc1 | inactive | –
CCCCCCCCCCCCN1[C@@H](CC(=O)O)c2cc(F)ccc2S1(=O)=O | – | 190% (active)
